In PubChem BioAssay (EPA / NIEHS) one finds outcome data, which are given here for 29 compounds.

Inconclusive results are not listed. Activity calls are given as the source filed them. The calls were made as follows: active = hit-call score of the fitted dose curve at least 0.9, where 1 is the maximum; inconclusive = response in the unintended direction; inactive = score below 0.9.

Cytochrome P450 2C19 (Homo sapiens), sequence (P33261 whole entry, looked up): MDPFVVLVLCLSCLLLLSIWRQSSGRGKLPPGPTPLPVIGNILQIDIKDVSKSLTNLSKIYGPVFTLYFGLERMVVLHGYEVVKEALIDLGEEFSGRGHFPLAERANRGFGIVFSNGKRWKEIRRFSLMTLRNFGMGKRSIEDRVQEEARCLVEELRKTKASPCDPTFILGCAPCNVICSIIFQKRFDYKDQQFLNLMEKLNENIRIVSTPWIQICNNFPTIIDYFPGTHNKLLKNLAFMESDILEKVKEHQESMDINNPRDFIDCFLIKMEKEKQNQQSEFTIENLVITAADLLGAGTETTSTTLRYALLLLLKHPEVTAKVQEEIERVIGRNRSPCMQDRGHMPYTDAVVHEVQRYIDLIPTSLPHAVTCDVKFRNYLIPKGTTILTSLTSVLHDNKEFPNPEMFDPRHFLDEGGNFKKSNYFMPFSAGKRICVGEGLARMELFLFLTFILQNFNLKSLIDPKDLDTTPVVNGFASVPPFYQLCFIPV

Read-out in this assay: Cytochrome P450 2C19 (Homo sapiens) (UniProt P33261)
Briefly: CLD_CYP2C19_24hr: CellzDirect (CLD) Gene Expression Assay for xenobiotic metabolism (CYP2C19) at 24 hours (AID 2283687).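 Also: activity means mRNA induction above DMSO vehicle baseline.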 Here is the method: CLD_24hr is a cell-based, multiplexed-readout assay that uses hepatocyte, a human liver primary cell, with measurements taken at 24 hours after chemical dosing in a 96-well plate.CLD_CYP2C19_24hr is one of 16 assay component(s) measured or calculated from the CLD_24hr assay. It is designed to make measurements of mRNA induction, a form of inducible reporter, as detected with chemiluminescence signals by Quantitative Nuclease Protection Assay (qNPA) technology.Data from the assay component CLD_CYP2C19_24hr was analyzed at the endpoint, CLD_CYP2C19_24hr, in the positive analysis fitting direction relative to DMSO as the negative control and baseline of activity. Using a type of inducible reporter, gain-of-signal activity can be used to understand changes in the reporter gene as they relate to the gene CYP2C19. Furthermore, this assay endpoint can be referred to as a primary readout. To generalize the intended target to other relatable targets, this assay endpoint is annotated to the cyp intended target family, where subfamily is xenobiotic metabolism.
Human hepatocyte cultures were treated daily for two consecutive days with fresh dosing solutions containing appropriate concentrations of the 320 ToxCast chemicals (chemical identities were blinded to CellzDirect and other ToxCast collaborators), vehicle control (0.2% DMSO), and positive control inducers as summarized in Table 1. Due to the large number of treatment groups and chemicals examined, the ToxCast chemicals were divided into two groups (spanning two independent cultures of hepatocytes from separate donor preparations (Hu778: ToxCast plates 1 and 2; Hu776: ToxCast plates 3 and 4). Each preparation of human hepatocyte cultures was treated with respective vehicle control, medium only control, set of six positive controls/reference chemicals for the five hepatic receptor pathways, and a subset of eight of the ToxCast chemicals (indoxacarb, pyrithiobac-sodium, norflurazon, cyhalofop-butyl, methomyl, thiram, acetochlor, and propiconazole). These replicate data, coupled with internal replicates designed within the blinded ToxCast chemical library, provided additional data to evaluate interindividual differences between hepatocyte preparations and their potential impact on chemical profiles.Cell morphology and integrity were evaluated using phase-contrast microscopy as an indicator of hepatocyte cell health (Tyson & Green, 1987). Cultures for each treatment group (i.e., media, vehicle [0.2% DMSO], positive control inducers [multiple concentrations], and the ToxCast chemicals [multiple concentrations]) were observed and cell morphology was assessed relative to vehicle control cultures at each harvest time point (0, 6, 24, or 48 h). […] Images were evaluated at the conclusion of the study to assess changes in cell integrity and account for the effects of chemical exposure on uncharacteristic changes in concentration-dependent gene expression profiles. The results from these determinations of apparent cytotoxicity were annotated (yes/no) alongside the corresponding qNPA data for reference.At the conclusion of each treatment period, hepatocyte cultures (96-well) were washed with 1 volume of HBSS, lysed by addition of 25 ul ArrayPlate lysis buffer (HTG, Tucson, AZ), and 70 ul/well of Denaturation Oil, denatured by incubation at 95C for 10 min, and frozen at approximately -70C until analysis by nuclease protection assay (qNPA) (Roberts et al., 2007). For qNPA analysis, cell lysates were thawed at 50C for approximately 30 min, qNPA probes were added, and samples were incubated at 95C for 10 min to begin the detection process by denaturing the target RNA, dissociating the duplexes and secondary structure hybridization. At the conclusion of the hybridization period, S1 nuclease reagent was added to each sample to digest all nonprotected nucleotides at 50C for 60-90 min. […]
Consider `CC[C@H](C)[C@H]1O[C@]2(C=C[C@@H]1C)C[C@@H]1C[C@@H](C/C=C(\C)[C@@H](O[C@H]3C[C@H](OC)[C@@H](O[C@H]4C[C@H](OC)[C@@H](O)[C@H](C)O4)[C@H](C)O3)[C@@H](C)/C=C/C=C3\CO[C@@H]4[C@H](O)C(C)=C[C@@H](C(=O)O1)[C@]34O)O2` (tested in a mixture with another compound), for which the outcome was inactive.

In the case of `CC(C)OC(=O)Nc1cccc(Cl)c1`, the result was inactive.

For `CC(C)(C)C(O)C(Oc1ccc(Cl)cc1)n1cncn1` (centres undefined), the compound was classed as inactive.

As to `CCS(=O)(=O)c1cccnc1S(=O)(=O)NC(=O)Nc1nc(OC)cc(OC)n1`, the outcome was inactive.

`CCC(C)(NC(=O)c1cc(Cl)c(C)c(Cl)c1)C(=O)CCl` (centres undefined): the outcome was inactive.

Regarding `COC(=O)c1ccccc1S(=O)(=O)NC(=O)N(C)c1nc(C)nc(OC)n1`, the compound was called inactive.

Take `Cc1cc(C)nc(NC(=O)NS(=O)(=O)c2ccccc2C(=O)OC2COC2)n1`: the call was inactive.

Turning to `CNC(=O)CSP(=S)(OC)OC`, the compound was classed as inactive.

As for `ClC1C(Cl)C(Cl)C(Cl)C(Cl)C1Cl` (centres undefined), the call was inactive.

For the compound `OCCOc1ccccc1`, the compound was classed as inactive.

On to `CNC(=O)Oc1cccc(N=CN(C)C)c1`, for which the call was inactive.

`N#CN`: the compound was classed as inactive.

`COC(=O)c1ccccc1CS(=O)(=O)NC(=O)Nc1nc(OC)cc(OC)n1`: the outcome was inactive.

Turning to `Cc1[nH]c(=O)n(C(C)(C)C)c(=O)c1Cl`, the compound was classed as inactive.

On to `O=S(=O)(O)C(F)(F)C(F)(F)C(F)(F)C(F)(F)C(F)(F)C(F)(F)C(F)(F)C(F)(F)F`, for which the result was inactive.

Turning to `CC1(C)C(C=C(Cl)Cl)C1C(=O)OC(C#N)c1ccc(F)c(Oc2ccccc2)c1` (centres undefined), the call was inactive.

In the case of `COC(=O)c1ccccc1S(=O)(=O)NC(=O)Nc1nc(C)nc(OC)n1`, the result was inactive.

As to `CCN(CC)C(=O)SCc1ccc(Cl)cc1`, the compound was classed as inactive.

Take `[2H]C1([2H])[n+]2ccccc2-c2cccc[n+]2C1([2H])[2H]`: the compound was called inactive.

On to `COP(=O)(OC)OC=C(Cl)Cl`, for which the compound was classed as inactive.

`CCc1ccc(C(=O)NN(C(=O)c2cc(C)cc(C)c2)C(C)(C)C)cc1`: the compound was called inactive.

With `O=C(O)COc1ccc(Cl)cc1Cl`, the compound was called inactive.

Regarding `COc1cc(OC)nc(NC(=O)NS(=O)(=O)c2cc(NC=O)ccc2C(=O)N(C)C)n1`, the result was inactive.

With `O=S1OCC2C(CO1)C1(Cl)C(Cl)=C(Cl)C2(Cl)C1(Cl)Cl` (centres undefined), the compound was classed as inactive.

For `Oc1ccc(Cl)cc1Cc1ccccc1`, the compound was called inactive.

Regarding `CCOc1nc(NC)nc(NC(=O)NS(=O)(=O)c2ccccc2C(=O)OC)n1`, the call was inactive.

`Clc1ccccc1-c1nnc(-c2ccccc2Cl)nn1`: the result was inactive.

For the compound `O=C(O)CCCOc1ccc(Cl)cc1Cl`, the call was inactive.

In the case of `O=[N+]([O-])/N=C1\NCCN1Cc1ccc(Cl)nc1`, the outcome was inactive.
